Whole data set: some 25,000 sequences, median “ln(normalized median fluorescence intensity)” near 9.3, cut for the highest 2% near 10. The sample holds the highest values, similar sequences and a random draw of the others, so the mix is not that of the screen.
test system: PF3D7_0420300 AP2 domain 1 (GST-tagged); test: gcPBM binding intensity (ln(normalized median fluorescence intensity)); higher = stronger DNA binding
Procedure, shortened: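 DNA-binding domains from P. falciparum, fused to GST and produced in E. coli, were put on an Agilent 4 × 180k double-stranded probe array for 1 h in 1× PBS holding 1% milk, 0.2 mg/ml BSA, 0.5% salmon testes DNA and 0.03% Triton X-100. Probes were primer-extended, 36 bp long and drawn from intergenic genomic regions, with negative controls included. After Alexa488 anti-GST antibody detection and a 488 nm scan, binding intensity was set as the highest Masliner-normalised natural-log median intensity across replicate spots of either probe orientation.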

Sequence | gcPBM binding intensity (ln)
AAAATACATAAACACACACACACACCGATATATATA [CACACA_site9186] | 10.3
GTATCAAAAGAATACACACACACATACATATATATA [CACACA_site3796] | 10.2
TAATAAAAGATATATACACACAAATAAATAAATAAA [CACACA_site7818] | 9.72
CAATTTATAAAGAAAACACACATATACCTATATACA [CACACA_site6710] | 9.55
CATACAGATGGACACACACACACACCCACAGACAAA [CACACA_site4431] | 10.1
TATTTGGGTATTTTTACACACATTAAAATATATATA [CACACA_site5800] | 9.33
AAAAAAAATACATACACACACACACGCACATATATA [CACACA_site7645] | 10.4
TTCATTAAAACGAATACACACATAAATATATAAAAG [CACACA_site4824] | 9.62
TAATAAATAAATGACACACACACACGCAAAAAAAAA [CACACA_site7275] | 10.1
CATATAAAAAGACACACACACACATATATATATATA [CACACA_site940] | 10
AACATATAAAAATGTGCACACACACCCATATATATA [CACACA_site1525] | 9.97
CAAATACAGAAACACACACACATATACATATATATA [CACACA_site3498] | 9.97
AAATAATATAAACATACACACACACCGATATATATA [CACACA_site8945] | 10.2
ACGTTTACGTTATTATGTACGTAATATATCATACCT [XGTACX_site5006] | 9.09
GGTGTATGTTAAAGGAGTACATATATATATATATAT [XGTACX_site7727] | 9.3
AAAAAAAAAAAAGAAACACACATATATATATATATA [CACACA_site140] | 9.23
ACCGTGGGAGGACACACACACACACGCACATATATA [CACACA_site6289] | 10.3

Sequence | gcPBM binding intensity (ln)
TAGATACATACACGCACACACATATATAAATAAATA [CACACA_site6157] | 9.85
TAATCGAAACAAAGAACATGCAAACATATACCTATA [TGCATGCA_site894] | 9.6
TATATATACATATACACACACACACCCATATATATA [CACACA_site2246] | 10.2
ACATCAAGCAGACACACACACACACCCACCCACCGA [CACACA_site371] | 10.2
AGTATTCACTTAATATGTACATATTTATTATAAGAG [XGTACX_site3434] | 9.11
TTCTATATTTTAGCTGATAATATTATGAGCTTCACT [XGTACX_negctrl_site427] | 9.08
TATATATTATAAAAGAGTACAGAAAGAAAAAAAAAT [XGTACX_site8305] | 9.54
ATATATATTTTTATTTGTACATAATTTTTTTTGTGA [XGTACX_site6378] | 9.21
GTTTAACTGTTTTATACACACAATGTATCCAATAAA [CACACA_site5612] | 9.49
TACAATATAAAATACACACACACAAACATATATTTA [CACACA_site5941] | 10.2
ATTTATACATATAAACGTACATACATATATAATATT [XGTACX_site2969] | 9.3
ATTCATTTTATTTTTTCACACACACCGATATATATA [CACACA_site9097] | 10
CATTTATTTTTGTTCTGTACATAAAGATGAACAAAA [XGTACX_site6797] | 8.81
ATTAAATAAAAAAACACACACATATATACATATATA [CACACA_site3445] | 9.89
ATTTAATTTTTTTTTAAACACACATTTTTTTATTTA [CACACA_site8880] | 9.36
CATATAAATATATATACACACACACCGTAATACATA [CACACA_site9158] | 10.2
